Many of the other results were omitted from the sample, so hits are more common in it than they were.
CHX counter – Cycloheximide Counterscreen for Small Molecule Inhibitors of Shiga Toxin; cell reporter, cycloheximide protein synthesis inhibition counterscreen; max response, %; 300,000 compounds, 12% hits; AID 2314, 2010; in the data active means max response mostly above about 13%, no sharp cut-off; inactive means mostly below about 14%; further: read at 38.3 µM for the half of the compounds with a filed dose
NS1 function inh – qHTS Assay for Inhibitors of Influenza NS1 Protein Function; Potency, µM (titrated, usually from 46.1 µM); 270,000 compounds, 0.4% hits; calls by dose curve; further: actives are rising curves; nearly all actives have a fitted effect of over 50% in size
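Read-out: OD600 growth recovery of NS1-expressing budding yeast. Cells grown overnight at 30C in -URA glucose medium, washed, resuspended and diluted 1:100 in 2% galactose assay medium, pH 6.0. Same strain lacking NS1 served as positive control.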
SARS PLpro yeast – qHTS of Yeast-based Assay for SARS-CoV PLP; Potency, µM (titrated, usually from 32.9 µM), hits mostly activators; 330,000 compounds, 0.19% hits; AID 485353, 2010; S. cerevisiae expressing SARS-CoV PLpro, growth rescue; calls by dose curve; further: nearly all actives have a fitted effect of over 55% in size
LmPK inh – qHTS Assay for Inhibitors of Leishmania Mexicana Pyruvate Kinase (LmPK); 290,000 compounds, 0.37% hits; Potency, µM (titrated, usually from 57.5 µM), most hits filed as inhibitors; purified LmPK, Kinase-Glo ATP luminescence, 1 h
Target sequence (Q27686 whole entry, looked up): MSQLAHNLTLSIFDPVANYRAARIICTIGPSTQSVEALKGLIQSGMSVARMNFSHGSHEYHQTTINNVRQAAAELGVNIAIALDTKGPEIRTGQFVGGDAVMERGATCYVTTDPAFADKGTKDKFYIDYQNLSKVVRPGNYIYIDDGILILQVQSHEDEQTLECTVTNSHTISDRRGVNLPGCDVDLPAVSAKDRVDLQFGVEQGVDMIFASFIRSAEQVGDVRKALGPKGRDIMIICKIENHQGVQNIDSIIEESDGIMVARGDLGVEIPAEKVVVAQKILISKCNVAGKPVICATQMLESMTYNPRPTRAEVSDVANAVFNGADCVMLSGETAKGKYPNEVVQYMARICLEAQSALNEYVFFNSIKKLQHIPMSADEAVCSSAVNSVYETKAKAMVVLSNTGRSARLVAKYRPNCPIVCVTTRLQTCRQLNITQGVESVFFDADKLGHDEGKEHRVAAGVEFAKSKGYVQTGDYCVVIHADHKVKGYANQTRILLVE
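ATP generated from ADP (0.1 mM) and PEP (0.5 mM) by 0.1 nM LmPK over 1 h at room temperature (pH 7.2 imidazole buffer) was detected by coupled luciferase luminescence. Values were normalized to uninhibited and no-enzyme wells.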
Shiga inhibitor – A qHTS for Small Molecule Inhibitors of Shiga Toxin. Vero cells, Shiga toxin protein synthesis inhibition reporter. inhibition, % at 38.7 µM. 290,000 compounds, 9.2% hits; in the data active means inhibition mostly above about 28%, no sharp cut-off; inactive means mostly below about 43%
TbPYK inhibitor – qHTS of Trypanosoma Brucei Inhibitors; pyruvate kinase (Trypanosoma brucei), Q57TT1; TbPYK enzyme, Kinase-Glo Plus ATP luminescence, 45 min; Potency, µM (top dose mostly 76.8 µM), hits mostly inhibitors; 410,000 compounds, 0.12% hits; further: nearly all actives have a fitted effect of over 50% in size
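Luminescent Kinase-Glo Plus end-point after 45 min room-temperature reaction of T. brucei pyruvate kinase started with 130 uM ADP (final). Buffer TEA 50 mM pH 7.2 with KCl, MgCl2, BSA, Tween-20; titration-based qHTS with fitted concentration-effect curves.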
A number is an active result; [ ] = remark or other dose. Unless noted, the call rests on the fitted dose curve; in most records, active means well fitted curve in the direction sought with a large enough effect; inconclusive means small, poorly fitted or top-dose-only effect, or another doubt; inactive means no such curve, though single readings can be large; an effect the other way counts as inactive or inconclusive.

`CCCCC(=O)NC(c1cccc([N+](=O)[O-])c1)c1ccc2cccnc2c1O` (centres undefined) gave TbPYK inhibitor inactive.
For CCOc1ccc(CN(CCO)CCO)cc1[N+](=O)[O-] the results were CHX counter inactive, NS1 function inh inactive, SARS PLpro yeast inactive, LmPK inh inactive, Shiga inhibitor inactive and TbPYK inhibitor inactive.
`CCNC(=S)NNC(=O)c1cc(-c2cccc(OCC)c2)nc2ccccc12` gave CHX counter 14, NS1 function inh inactive, SARS PLpro yeast inactive, LmPK inh inactive, Shiga inhibitor inactive and TbPYK inhibitor inactive.
`CSc1nnc(-c2ccc(Cl)cc2Cl)o1` gave CHX counter 52, NS1 function inh inactive, SARS PLpro yeast inactive, LmPK inh inactive, Shiga inhibitor inactive and TbPYK inhibitor inactive.
For N#C/C(=N\Nc1ccccc1)C(=N)N1CCCCC1 the results were CHX counter 27.5, NS1 function inh inactive, SARS PLpro yeast inactive, LmPK inh inactive, Shiga inhibitor 61.1 and TbPYK inhibitor inactive.
Screening CN(C(=O)c1ccccc1)c1nc2ccccc2s1 returned CHX counter 46.0, NS1 function inh inactive, SARS PLpro yeast inactive, LmPK inh inactive, Shiga inhibitor 73.8 and TbPYK inhibitor inactive.
For O=C(Nc1cccnc1)c1ccc(S(=O)(=O)c2ccc(Cl)cc2)cc1 the results were CHX counter inactive, SARS PLpro yeast inactive, LmPK inh inactive, Shiga inhibitor inactive and TbPYK inhibitor inactive.
Screening O=C(NCc1ccccc1)c1noc2c1CCCCC2 returned CHX counter 46, NS1 function inh inactive, SARS PLpro yeast inactive, LmPK inh inactive, Shiga inhibitor 84 and TbPYK inhibitor inactive.
For O=C(NCCc1ccccc1)C1CCC(CNS(=O)(=O)c2ccc(Cl)cc2)CC1 (centres undefined) the results were TbPYK inhibitor inactive[15.4 µM].
For COc1cccc(CNC(=O)C2CCN(S(=O)(=O)c3c(C)noc3/C=C/c3cccs3)CC2)c1 the results were TbPYK inhibitor inactive.
For CN(C)S(=O)(=O)c1ccc(NC(=O)c2ccccn2)cc1 the results were CHX counter 34, NS1 function inh inactive, SARS PLpro yeast inactive, LmPK inh inactive, Shiga inhibitor 112 and TbPYK inhibitor inactive.
`COc1ccc(-c2nc(CCl)cs2)cc1` gave CHX counter 45, SARS PLpro yeast inactive, LmPK inh inconclusive, Shiga inhibitor 54 and TbPYK inhibitor inactive.
`CCC(COC)NC(=O)CCc1nnc(Cc2cccc(C(F)(F)F)c2)o1` (centres undefined) gave CHX counter 46, NS1 function inh inactive, SARS PLpro yeast inactive, LmPK inh inactive, Shiga inhibitor 60 and TbPYK inhibitor inactive.
O=C(CSc1nnc2ccccn12)Nc1cccc(-c2nc3ccccc3s2)c1 was read as CHX counter inactive, NS1 function inh inactive, SARS PLpro yeast inactive, LmPK inh inactive, Shiga inhibitor 39.4 and TbPYK inhibitor inactive.
COc1cc(/C=N/NC(=O)/C(=C/c2ccccc2)CCO)ccc1O was read as CHX counter inactive, NS1 function inh inactive, SARS PLpro yeast inactive, LmPK inh inactive, Shiga inhibitor inactive and TbPYK inhibitor inactive.
COc1ccc(-n2ncc3c(NCc4ccccn4)ncnc32)cc1 was read as CHX counter 50, NS1 function inh inactive, SARS PLpro yeast inactive, LmPK inh inactive, Shiga inhibitor 90 and TbPYK inhibitor inactive.
Screening CC1CN(C(=O)Nc2ccc(Br)cc2Cl)CC(C)O1 (centres undefined) returned CHX counter inactive, NS1 function inh inactive, SARS PLpro yeast inactive, LmPK inh inactive, Shiga inhibitor inactive and TbPYK inhibitor inactive.
Screening CCCCNC(=O)Nc1nc2ccc(CC)cc2s1 returned CHX counter 34.4, SARS PLpro yeast inactive, LmPK inh inactive, Shiga inhibitor 73.2 and TbPYK inhibitor inactive.
Cc1cc2c(c(=O)n1Cc1ccccc1)C1O[C@](CCCCN3C(=O)c4ccccc4C3=O)(Cc3cc(C#N)ccc31)O2 was read as CHX counter inactive, NS1 function inh inactive, SARS PLpro yeast inactive[6.58 µM], LmPK inh inactive[11.5 µM] and Shiga inhibitor inactive.
For CC(C)(C)NC(=O)C(c1ccc(-c2ccccc2)cc1)N(C[C@H]1CC[C@@H]([C@@H]2CC[C@H](CO)O2)O1)C(=O)c1cccc(Cl)c1 (some centres undefined) the results were SARS PLpro yeast inactive and TbPYK inhibitor inactive.
`O=C(NCc1cccs1)c1ccccc1F` gave CHX counter 12.1, NS1 function inh inactive, SARS PLpro yeast inactive, LmPK inh inactive, Shiga inhibitor inactive and TbPYK inhibitor inactive.
`O=C(CSc1nnc(NCc2ccccc2)s1)c1ccco1` gave CHX counter inactive, NS1 function inh inactive, SARS PLpro yeast inactive, LmPK inh inactive, Shiga inhibitor 78 and TbPYK inhibitor inactive.
`CC(C)c1ccc(OCC(=O)Nc2ccc(OC(F)(F)F)cc2)cc1` gave CHX counter inactive, NS1 function inh inactive, SARS PLpro yeast inactive, LmPK inh inactive, Shiga inhibitor inactive and TbPYK inhibitor inactive.
For O=C(Nc1cc2cc([N+](=O)[O-])ccc2oc1=O)c1cccs1 the results were CHX counter 28, SARS PLpro yeast inactive, LmPK inh inactive and Shiga inhibitor 52.
`COc1ccc(-n2ncc(C(C)NS(=O)(=O)c3cc(F)ccc3C)c2C)cc1` (centres undefined) gave CHX counter 20.8, NS1 function inh inactive, SARS PLpro yeast inactive, LmPK inh inactive, Shiga inhibitor inactive and TbPYK inhibitor inactive.
O=C1NC(=Nc2ccccc2)S/C1=C\c1cccn1-c1ccccc1 was read as CHX counter 47, NS1 function inh inactive, SARS PLpro yeast inactive, LmPK inh inactive, Shiga inhibitor 61 and TbPYK inhibitor inactive.
Screening O=C(NCc1ccccc1)c1cccc(COc2cccc(Cl)c2)c1 returned CHX counter inactive, NS1 function inh inactive, SARS PLpro yeast inactive, LmPK inh inactive, Shiga inhibitor inactive and TbPYK inhibitor inactive.
Screening CCOc1ccc(N(CC(=O)NCCSCc2ccccc2Cl)S(C)(=O)=O)cc1 returned CHX counter inactive, NS1 function inh inactive, SARS PLpro yeast inactive, LmPK inh inactive, Shiga inhibitor inactive and TbPYK inhibitor inactive.
Screening CCOc1ccc2oc(=O)cc(CN3CCN(c4cc(C)ccc4C)CC3)c2c1 returned TbPYK inhibitor inactive.
`C/C(=N\NC(=O)CC#N)c1cc2ccccc2oc1=O` gave CHX counter 16, NS1 function inh inconclusive, SARS PLpro yeast inactive, LmPK inh inactive, Shiga inhibitor 29 and TbPYK inhibitor inactive.
Screening CCN1CCN(CCCOc2ccc(-c3ccccc3)cc2)CC1 returned CHX counter 37.2, NS1 function inh inactive, SARS PLpro yeast inactive, LmPK inh inactive, Shiga inhibitor 70.4 and TbPYK inhibitor inactive.
Screening OC(c1ccccc1)(c1ccccc1)C1CCN(C(=S)NCCc2ccccc2)CC1 returned CHX counter inactive, NS1 function inh inactive, SARS PLpro yeast inactive, LmPK inh inactive, Shiga inhibitor inactive and TbPYK inhibitor inactive.

Screening results from PubChem BioAssay.
